Test results as given in PMC7862700, “An all-to-all approach to the identification of sequence-specific readers for epigenetic DNA modifications on cytosine”.

Tests used:
Test in all cases: DAPPL (digital affinity profiling via proximity ligation, sequencing); 10 mM Tris-HCl pH 7.5, 50 mM NaCl, 1 mM DTT, 4% glycerol, room temperature, 30 min; GST-TFs on glutathione beads, 16-mer random dsDNA library, 0.1% formaldehyde crosslink after washing; high values mean tight binding
FEV = target: T1, FEV (Homo sapiens, UniProt Q99581 1-238); conditions: protein: recombinant; tags: N-terminal GST; dsDNA, one strand shown
T1 sequence: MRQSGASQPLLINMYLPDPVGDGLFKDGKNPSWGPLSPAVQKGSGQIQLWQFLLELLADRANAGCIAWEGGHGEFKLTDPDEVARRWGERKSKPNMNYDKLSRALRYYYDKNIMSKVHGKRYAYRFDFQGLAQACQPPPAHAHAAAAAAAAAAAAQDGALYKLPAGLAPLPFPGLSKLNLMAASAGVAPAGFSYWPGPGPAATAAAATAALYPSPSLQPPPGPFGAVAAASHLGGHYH
Procedure, shortened: (§1)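 Pools of DNA-barcoded human transcription factors, expressed in yeast as GST fusions on glutathione beads and combined with a tag-only sample, were incubated with 200 nmole of a 16-mer random double-stranded DNA library. Incubation took 30 min at room temperature in Tris/NaCl/DTT/glycerol buffer and was followed by washing, 0.1% formaldehyde crosslinking, proximity ligation (BsaI/T4 ligase, 1 h, 37 °C), PCR amplification and sequencing on an Illumina NextSeq500. Binding signal is the ratio of a hexamer's read frequency for a factor to its frequency for the tag-only sample.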

ETV5 = ETV5 (Homo sapiens, UniProt P41161 1-510); conditions: protein: recombinant; tags: N-terminal GST; dsDNA, one strand shown
Sequence of ETV5 (P41161 whole entry): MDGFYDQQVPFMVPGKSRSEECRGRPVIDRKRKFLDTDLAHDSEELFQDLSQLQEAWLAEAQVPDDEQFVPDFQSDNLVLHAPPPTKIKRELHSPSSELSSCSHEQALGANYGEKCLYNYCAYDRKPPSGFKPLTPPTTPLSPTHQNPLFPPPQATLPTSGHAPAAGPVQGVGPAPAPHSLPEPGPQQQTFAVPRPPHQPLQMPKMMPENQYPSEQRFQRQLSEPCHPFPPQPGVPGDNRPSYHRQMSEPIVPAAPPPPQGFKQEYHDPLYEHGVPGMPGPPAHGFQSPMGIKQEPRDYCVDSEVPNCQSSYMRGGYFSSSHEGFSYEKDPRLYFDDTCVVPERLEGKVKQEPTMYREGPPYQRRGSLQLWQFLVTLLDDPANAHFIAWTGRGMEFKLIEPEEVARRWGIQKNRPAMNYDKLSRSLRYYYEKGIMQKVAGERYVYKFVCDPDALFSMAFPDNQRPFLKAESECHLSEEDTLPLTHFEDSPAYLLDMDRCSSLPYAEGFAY
Procedure, shortened: as §1

HSF1 = HSF1 (Homo sapiens, UniProt Q00613 1-529); conditions: protein: recombinant; tags: N-terminal GST; chain copies: 3; dsDNA, one strand shown
Sequence of HSF1 (Q00613 whole entry): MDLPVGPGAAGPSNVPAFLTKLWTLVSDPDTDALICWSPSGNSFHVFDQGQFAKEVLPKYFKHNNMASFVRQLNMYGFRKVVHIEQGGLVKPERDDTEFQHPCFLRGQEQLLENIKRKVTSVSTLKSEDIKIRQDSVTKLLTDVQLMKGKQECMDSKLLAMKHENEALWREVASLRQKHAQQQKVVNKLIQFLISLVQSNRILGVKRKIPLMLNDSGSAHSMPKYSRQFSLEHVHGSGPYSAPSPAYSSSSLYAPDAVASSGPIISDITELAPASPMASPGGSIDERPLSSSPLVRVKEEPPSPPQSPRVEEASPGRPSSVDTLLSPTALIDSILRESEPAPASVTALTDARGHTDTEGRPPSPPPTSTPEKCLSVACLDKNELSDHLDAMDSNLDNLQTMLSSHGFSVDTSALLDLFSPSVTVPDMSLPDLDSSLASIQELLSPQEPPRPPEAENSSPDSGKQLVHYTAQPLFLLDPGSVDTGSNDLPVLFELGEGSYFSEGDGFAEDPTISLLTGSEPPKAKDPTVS
Procedure, shortened: as §1

SPIC = target: T2, SPIC (Homo sapiens, UniProt Q8N5J4 1-248); conditions: protein: recombinant; tags: N-terminal GST; dsDNA, one strand shown
T2 sequence: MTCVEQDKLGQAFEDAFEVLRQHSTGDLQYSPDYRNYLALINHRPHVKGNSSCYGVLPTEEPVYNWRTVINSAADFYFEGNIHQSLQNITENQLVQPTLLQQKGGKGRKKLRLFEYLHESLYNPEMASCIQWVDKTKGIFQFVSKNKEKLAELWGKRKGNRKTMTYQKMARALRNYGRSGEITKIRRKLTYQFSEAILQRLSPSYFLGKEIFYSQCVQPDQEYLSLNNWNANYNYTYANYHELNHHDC
Procedure, shortened: as §1

ELF4 = ELF4 (Homo sapiens, UniProt Q99607 1-663); conditions: protein: recombinant; tags: N-terminal GST; dsDNA, one strand shown
Sequence of ELF4 (Q99607 whole entry): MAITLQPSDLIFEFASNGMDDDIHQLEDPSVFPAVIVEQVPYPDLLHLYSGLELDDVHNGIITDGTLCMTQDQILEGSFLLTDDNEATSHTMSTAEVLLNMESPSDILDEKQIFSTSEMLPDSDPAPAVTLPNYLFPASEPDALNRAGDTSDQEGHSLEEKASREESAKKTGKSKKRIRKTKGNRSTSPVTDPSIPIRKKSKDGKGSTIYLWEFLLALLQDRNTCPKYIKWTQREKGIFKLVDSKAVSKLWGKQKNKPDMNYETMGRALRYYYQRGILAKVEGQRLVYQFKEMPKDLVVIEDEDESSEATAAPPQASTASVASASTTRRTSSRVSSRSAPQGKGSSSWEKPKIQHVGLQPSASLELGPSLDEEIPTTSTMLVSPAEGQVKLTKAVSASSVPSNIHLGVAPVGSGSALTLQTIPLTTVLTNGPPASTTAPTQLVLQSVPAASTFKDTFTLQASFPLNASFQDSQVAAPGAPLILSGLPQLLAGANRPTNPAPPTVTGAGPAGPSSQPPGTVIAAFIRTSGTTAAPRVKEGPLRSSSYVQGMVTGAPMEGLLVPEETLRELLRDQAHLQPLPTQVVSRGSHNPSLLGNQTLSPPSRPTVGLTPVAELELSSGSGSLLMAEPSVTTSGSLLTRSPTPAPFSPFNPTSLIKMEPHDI
Procedure, shortened: as §1

ELK4 = target: T3, ELK4 (Homo sapiens, UniProt P28324-2 1-405); conditions: protein: recombinant; tags: N-terminal GST; dsDNA, one strand shown
T3 sequence: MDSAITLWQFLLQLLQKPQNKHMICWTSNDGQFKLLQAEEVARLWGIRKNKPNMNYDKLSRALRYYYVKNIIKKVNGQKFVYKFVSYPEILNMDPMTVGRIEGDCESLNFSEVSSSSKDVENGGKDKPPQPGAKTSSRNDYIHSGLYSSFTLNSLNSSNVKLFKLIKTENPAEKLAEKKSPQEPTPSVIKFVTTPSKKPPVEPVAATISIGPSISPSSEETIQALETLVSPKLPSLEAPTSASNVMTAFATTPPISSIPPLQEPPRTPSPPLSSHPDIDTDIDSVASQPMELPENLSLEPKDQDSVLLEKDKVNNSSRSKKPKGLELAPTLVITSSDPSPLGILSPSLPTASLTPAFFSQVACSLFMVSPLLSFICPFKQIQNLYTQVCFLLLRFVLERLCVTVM
Procedure, shortened: as §1

ETV2 = target: T4, ETV2 (Homo sapiens, UniProt O00321 1-342); conditions: protein: recombinant; tags: N-terminal GST; dsDNA, one strand shown
T4 sequence: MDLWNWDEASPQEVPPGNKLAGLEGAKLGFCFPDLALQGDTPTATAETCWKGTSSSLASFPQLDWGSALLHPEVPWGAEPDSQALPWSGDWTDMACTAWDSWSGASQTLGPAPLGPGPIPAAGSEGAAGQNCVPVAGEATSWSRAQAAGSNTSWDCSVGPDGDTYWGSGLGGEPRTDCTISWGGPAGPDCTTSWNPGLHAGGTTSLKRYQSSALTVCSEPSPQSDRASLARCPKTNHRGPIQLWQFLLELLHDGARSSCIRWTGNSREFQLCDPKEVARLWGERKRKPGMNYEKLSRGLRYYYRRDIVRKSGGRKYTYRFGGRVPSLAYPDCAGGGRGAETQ
Procedure, shortened: as §1

ELF3 = target: T5, ELF3 (Homo sapiens, UniProt P78545 1-371); conditions: protein: recombinant; tags: N-terminal GST; dsDNA, one strand shown
T5 sequence: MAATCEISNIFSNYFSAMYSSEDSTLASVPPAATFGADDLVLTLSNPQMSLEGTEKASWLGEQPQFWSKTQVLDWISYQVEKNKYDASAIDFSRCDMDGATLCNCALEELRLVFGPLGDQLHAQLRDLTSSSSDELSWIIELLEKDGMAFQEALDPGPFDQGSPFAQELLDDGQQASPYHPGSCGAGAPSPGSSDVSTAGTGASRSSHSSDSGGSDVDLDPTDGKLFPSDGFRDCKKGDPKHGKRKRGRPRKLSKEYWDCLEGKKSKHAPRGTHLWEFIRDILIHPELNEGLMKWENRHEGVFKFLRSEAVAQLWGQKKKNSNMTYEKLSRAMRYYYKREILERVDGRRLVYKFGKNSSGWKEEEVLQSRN
Procedure, shortened: as §1

CRX = CRX (Homo sapiens, UniProt O43186 1-299); conditions: protein: recombinant; tags: N-terminal GST; dsDNA, one strand shown
Sequence of CRX (O43186 whole entry): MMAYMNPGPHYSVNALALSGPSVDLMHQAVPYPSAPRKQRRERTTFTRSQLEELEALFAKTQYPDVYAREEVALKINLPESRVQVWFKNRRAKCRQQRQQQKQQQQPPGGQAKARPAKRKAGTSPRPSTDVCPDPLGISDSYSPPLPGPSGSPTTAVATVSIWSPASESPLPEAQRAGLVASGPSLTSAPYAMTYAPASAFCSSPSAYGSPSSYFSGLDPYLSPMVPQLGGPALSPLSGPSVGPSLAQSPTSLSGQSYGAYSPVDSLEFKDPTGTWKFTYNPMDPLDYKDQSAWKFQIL
Procedure, shortened: as §1

ETV1 = ETV1 (Homo sapiens, UniProt P50549 1-477); conditions: protein: recombinant; tags: N-terminal GST; dsDNA, one strand shown
Sequence of ETV1 (P50549 whole entry): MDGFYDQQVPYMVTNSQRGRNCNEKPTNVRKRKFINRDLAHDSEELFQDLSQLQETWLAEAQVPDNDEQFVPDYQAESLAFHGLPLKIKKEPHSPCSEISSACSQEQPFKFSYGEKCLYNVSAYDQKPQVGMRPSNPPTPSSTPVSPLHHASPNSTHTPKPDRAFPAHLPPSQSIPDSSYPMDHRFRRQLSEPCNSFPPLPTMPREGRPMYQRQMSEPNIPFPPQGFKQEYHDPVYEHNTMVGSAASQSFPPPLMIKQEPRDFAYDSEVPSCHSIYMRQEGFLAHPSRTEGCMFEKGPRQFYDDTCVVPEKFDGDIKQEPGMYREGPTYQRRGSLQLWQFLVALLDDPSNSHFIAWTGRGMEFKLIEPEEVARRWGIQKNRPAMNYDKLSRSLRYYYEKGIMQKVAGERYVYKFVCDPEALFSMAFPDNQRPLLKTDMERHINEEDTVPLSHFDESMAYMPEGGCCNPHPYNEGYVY
Procedure, shortened: as §1

Sequence	binding signal (FEV)	binding signal (ETV5)	binding signal (HSF1)	binding signal (SPIC)	binding signal (ELF4)	binding signal (ELK4)	binding signal (ETV2)	binding signal (ELF3)	binding signal (CRX)	binding signal (ETV1)
ATGCTT	1.2 fold enrichment (6-mer frequency, TF over GST control)	1.29 fold enrichment (6-mer frequency, TF over GST control)	1.23 fold enrichment (6-mer frequency, TF over GST control)	1.6 fold enrichment (6-mer frequency, TF over GST control)	1.3 fold enrichment (6-mer frequency, TF over GST control)	1.45 fold enrichment (6-mer frequency, TF over GST control)	1.29 fold enrichment (6-mer frequency, TF over GST control)	1.35 fold enrichment (6-mer frequency, TF over GST control)	1.24 fold enrichment (6-mer frequency, TF over GST control)	1.3 fold enrichment (6-mer frequency, TF over GST control)
ATGCGC	1.17 fold enrichment (6-mer frequency, TF over GST control)	1.07 fold enrichment (6-mer frequency, TF over GST control)	1.27 fold enrichment (6-mer frequency, TF over GST control)	1.13 fold enrichment (6-mer frequency, TF over GST control)	1.22 fold enrichment (6-mer frequency, TF over GST control)	1.28 fold enrichment (6-mer frequency, TF over GST control)	1.1 fold enrichment (6-mer frequency, TF over GST control)	1.1 fold enrichment (6-mer frequency, TF over GST control)	1.14 fold enrichment (6-mer frequency, TF over GST control)	1.16 fold enrichment (6-mer frequency, TF over GST control)
GCTACT	1.43 fold enrichment (6-mer frequency, TF over GST control)	1.39 fold enrichment (6-mer frequency, TF over GST control)	1.07 fold enrichment (6-mer frequency, TF over GST control)	1.3 fold enrichment (6-mer frequency, TF over GST control)	1.28 fold enrichment (6-mer frequency, TF over GST control)	1.38 fold enrichment (6-mer frequency, TF over GST control)	1.17 fold enrichment (6-mer frequency, TF over GST control)	1.47 fold enrichment (6-mer frequency, TF over GST control)	1.09 fold enrichment (6-mer frequency, TF over GST control)	1.32 fold enrichment (6-mer frequency, TF over GST control)
TCTAAT	1.16 fold enrichment (6-mer frequency, TF over GST control)	1.17 fold enrichment (6-mer frequency, TF over GST control)	1.73 fold enrichment (6-mer frequency, TF over GST control)	1.26 fold enrichment (6-mer frequency, TF over GST control)	1.21 fold enrichment (6-mer frequency, TF over GST control)	1.18 fold enrichment (6-mer frequency, TF over GST control)	1.22 fold enrichment (6-mer frequency, TF over GST control)	1.16 fold enrichment (6-mer frequency, TF over GST control)	2.37 fold enrichment (6-mer frequency, TF over GST control)	1.26 fold enrichment (6-mer frequency, TF over GST control)
AATCTT	1.29 fold enrichment (6-mer frequency, TF over GST control)	1.35 fold enrichment (6-mer frequency, TF over GST control)	2.17 fold enrichment (6-mer frequency, TF over GST control)	1.38 fold enrichment (6-mer frequency, TF over GST control)	1.31 fold enrichment (6-mer frequency, TF over GST control)	1.36 fold enrichment (6-mer frequency, TF over GST control)	1.38 fold enrichment (6-mer frequency, TF over GST control)	1.4 fold enrichment (6-mer frequency, TF over GST control)	2.54 fold enrichment (6-mer frequency, TF over GST control)	1.39 fold enrichment (6-mer frequency, TF over GST control)
ATGACC	1.63 fold enrichment (6-mer frequency, TF over GST control)	1.54 fold enrichment (6-mer frequency, TF over GST control)	1.42 fold enrichment (6-mer frequency, TF over GST control)	1.38 fold enrichment (6-mer frequency, TF over GST control)	1.66 fold enrichment (6-mer frequency, TF over GST control)	1.54 fold enrichment (6-mer frequency, TF over GST control)	1.76 fold enrichment (6-mer frequency, TF over GST control)	1.63 fold enrichment (6-mer frequency, TF over GST control)	1.31 fold enrichment (6-mer frequency, TF over GST control)	1.62 fold enrichment (6-mer frequency, TF over GST control)
AAAAAT	1.27 fold enrichment (6-mer frequency, TF over GST control)	1.3 fold enrichment (6-mer frequency, TF over GST control)	1.5 fold enrichment (6-mer frequency, TF over GST control)	1.25 fold enrichment (6-mer frequency, TF over GST control)	1.38 fold enrichment (6-mer frequency, TF over GST control)	1.31 fold enrichment (6-mer frequency, TF over GST control)	1.49 fold enrichment (6-mer frequency, TF over GST control)	1.25 fold enrichment (6-mer frequency, TF over GST control)	1.4 fold enrichment (6-mer frequency, TF over GST control)	1.26 fold enrichment (6-mer frequency, TF over GST control)
CTTCGG	1.51 fold enrichment (6-mer frequency, TF over GST control)	1.54 fold enrichment (6-mer frequency, TF over GST control)	1.77 fold enrichment (6-mer frequency, TF over GST control)	1.48 fold enrichment (6-mer frequency, TF over GST control)	1.5 fold enrichment (6-mer frequency, TF over GST control)	1.52 fold enrichment (6-mer frequency, TF over GST control)	1.52 fold enrichment (6-mer frequency, TF over GST control)	1.39 fold enrichment (6-mer frequency, TF over GST control)	1.52 fold enrichment (6-mer frequency, TF over GST control)	1.72 fold enrichment (6-mer frequency, TF over GST control)
